Screens from PubChem BioAssay.
Only some compounds are listed: those with a hit (about 19% of all), similar ones and a draw of the others.
TDP1 cell CPT: qHTS for Inhibitors of human tyrosyl-DNA phosphodiesterase 1 (TDP1): qHTS in cells in presence of CPT; chicken DT40 Tdp1-/-;hTDP1 cells + 20 nM CPT, ATP luminescence, 48 h; Potency, µM (top dose mostly 46.2 µM), for the others: top-dose activity change, negative = growth inhibition, hits mostly inhibitors; 12% of 420,000 active; AID 686979, 2013; note: potency is the fitted concentration of half-maximal effect; % is set by controls: 0 for no effect and ±100 for the full control effect; nearly all actives have a fitted effect of over 55% in size
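Chicken DT40 Tdp1-/- cells complemented with human TDP1, 400 cells/well, exposed to compounds plus 20 nM camptothecin for at least 48 h at 37 C; viability read as ATP content by CellTiter-Glo luminescence.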
TDP1 cell noCPT: qHTS for Inhibitors of human tyrosyl-DNA phosphodiesterase 1 (TDP1): qHTS in cells in absence of CPT | DT40 Tdp1-/- hTDP1 cells, no CPT, ATP luminescence, 48 h | AID 686978, 2013 | Potency, µM (series often up to 46.2 µM), without a hit: at the highest dose activity change, negative = growth inhibition, hits mostly inhibitors | 15% of 420,000 active; note: potency is the fitted concentration of half-maximal effect; % is set by controls: 0 for no effect and ±100 for the full control effect; nearly all actives have a fitted effect of over 55% in size
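Luminescent ATP content (CellTiter-Glo) served as the growth readout. Knockout chicken DT40 cells expressing human TDP1 were exposed to compounds without camptothecin for a minimum 48 hr at 37 °C.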
IL-1B inflam inh: qHTS for Inhibitors of Inflammasome Signaling: IL-1-beta AlphaLISA Primary Screen; THP-1 LPS/ATP IL-1B secretion, AlphaLISA, 16 h; active compounds read low; activity change, % at 57.5 µM; 4.7% of 360,000 active; AID 743279, 2014; in the data active = activity change below about -50%; inconclusive = mostly about -30% to -49%; note: % is set by controls: 0 for no effect and ±100 for the full control effect
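Secreted IL-1B measured by AlphaLISA bead assay after 16 h compound exposure of THP-1 cells; compounds (final up to 57.5 uM) added 1 h before LPS (250 ng/mL) and ATP (1.25 mM) stimulation; lower signal means less secretion.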
TGFb SMAD3 inh: qHTS for Inhibitors of TGF-b; HepG2 CAGA-GFP TGF-b/SMAD3 reporter, GFP fluorescence, 18 h; TGF-beta stimulated, 500 pg/mL final; Potency, µM (titrated, usually from 46.1 µM), without a hit: at the highest dose activity, negative = inhibition, actives largely listed as inhibitors; 1.2% of 410,000 active; AID 588855, 2011; note: potency is the fitted concentration of half-maximal effect; % is set by controls: 0 for no effect and ±100 for the full control effect; nearly all actives have a fitted effect of over 65% in size
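Using HEPG2 CAGA-GFP reporter cells at 1000 cells/well, we pinned test compounds, stimulated with recombinant TGF-beta (500 pg/mL final) and measured total well GFP after 18 h.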
HepG2 tox: qHTS for Inhibitors of TGF-b: Cytotox Counterscreen | HepG2 CAGA-GFP viability, ATP luminescence, 18 h | Potency, µM (top dose mostly 46.1 µM), for inactives: top-dose activity change, negative = cytotoxicity, most hits filed as cytotoxic | 0.76% of 410,000 active | AID 588856, 2011; note: potency is the fitted concentration of half-maximal effect
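CellTiter-Glo luminescence gave cytotoxicity after 18 hours at 37 degrees C. The cells were HepG2 CAGA-GFP in 1% FBS DMEM, stimulated with 500 pg/mL TGF-beta after compound addition. %Activity was normalised to no-cell wells (complete cell-killing) and DMSO (no toxicity), and curves were fitted and classified.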
S-ASM inh: Inhibitors of Secretory Acid Sphingomyelinase (S-ASM): qHTS. Potency, µM (doses to about 57.5 µM), for inactives: at the top dose activity change, negative = inhibition, hits mostly inhibitors. 0.006% of 340,000 active. placental ASM, HMU-PC fluorogenic substrate, 60 min. Sphingomyelin phosphodiesterase (Homo sapiens), P17405; note: potency is the fitted concentration of half-maximal effect
Target sequence (P17405 47-631 limits assumed): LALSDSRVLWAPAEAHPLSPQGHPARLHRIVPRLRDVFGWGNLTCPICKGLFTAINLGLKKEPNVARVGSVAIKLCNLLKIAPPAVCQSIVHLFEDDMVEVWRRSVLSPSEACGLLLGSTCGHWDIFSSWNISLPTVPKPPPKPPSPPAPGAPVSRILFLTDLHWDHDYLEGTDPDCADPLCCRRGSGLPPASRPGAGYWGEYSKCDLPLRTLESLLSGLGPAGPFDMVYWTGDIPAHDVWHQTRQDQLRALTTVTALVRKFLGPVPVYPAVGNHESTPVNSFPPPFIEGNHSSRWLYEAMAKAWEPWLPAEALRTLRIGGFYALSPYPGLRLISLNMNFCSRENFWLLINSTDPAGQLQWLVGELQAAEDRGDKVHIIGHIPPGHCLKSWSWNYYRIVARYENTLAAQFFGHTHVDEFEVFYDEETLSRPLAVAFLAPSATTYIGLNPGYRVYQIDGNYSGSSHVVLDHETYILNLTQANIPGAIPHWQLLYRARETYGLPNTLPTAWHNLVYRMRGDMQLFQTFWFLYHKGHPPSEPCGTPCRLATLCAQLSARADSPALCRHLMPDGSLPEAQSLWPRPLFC
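HMU-PC0 cleavage (9 uM final) by human placental ASM, 60 min at 37 °C following 10 min compound exposure at RT; stopped at pH 10, fluorescence Ex 386/Em 447 nm.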
An asterisk follows results filed as active; i = inactive; ? = inconclusive; nt = not tested or not shown. Unless noted, calls come from the whole dose curve; as a rule, active = well fitted curve in the direction sought with a large enough effect; inconclusive = small, poorly fitted or top-dose-only effect, or another doubt; inactive = no such curve, though single readings can be large; an effect the other way counts as inactive or inconclusive.

SMILES | TDP1 cell CPT | TDP1 cell noCPT | IL-1B inflam inh | TGFb SMAD3 inh | HepG2 tox | S-ASM inh
C[C@@H](O[C@H]1OCCN(Cc2n[nH]c(=O)[nH]2)[C@H]1c1ccc(F)cc1)c1cc(C(F)(F)F)cc(C(F)(F)F)c1 | 19µM* | 21µM* | nt | nt | nt | nt
CN(CC(=O)Nc1ccc(Cl)c(C(F)(F)F)c1)C(=O)c1cccs1 | ? | 16µM* | ? | -2% | 3% | -6%
CC1=C(C(=O)Nc2cccnc2)C(c2ccccc2)n2nc(SCc3ccccc3F)nc2N1 (stereo not given) | ? | ? | nt | 4% | 2% | nt
COc1ccc(C)cc1NC(=O)c1cc2c(s1)-c1ccccc1SC2 | ? | ? | nt | nt | -9% | nt
CC(Sc1ncc(S(=O)(=O)c2ccc(C(C)C)cc2)c(N)n1)C(=O)Nc1ccccc1 (stereo not given) | 16µM* | 26µM* | nt | ? | -33% | nt
COc1ccc(CCN2C(=O)N(c3ccc(F)cc3)C(=O)C2CC(=O)Nc2ccccc2)cc1OC (stereo not given) | ? | -24% | nt | -14% | -25% | nt
O=C1NC(Cc2ccccc2)c2nc3ccc(F)cc3c(=O)n2-c2ncccc21 (stereo not given) | ? | 21µM* | -6 | 15% | 0% | nt
CCN(C(=O)Cn1c(Cl)nc2c1c(=O)n(C)c(=O)n2C)C1CCCCC1 | 21µM* | 21µM* | 11 | -6% | 3% | 1%
O=S(=O)(Nc1cc(C(F)(F)F)ccc1N1CCOCC1)c1ccccc1 | -30% | -13% | 5 | -3% | -19% | -1%
Cc1cc(CN2CCC(N3CCC(C(=O)NC4CC4)CC3)CC2)cc(C)c1O | -10% | 4% | -6 | -1% | -20% | 0%
COCCNc1c2c(c(C#N)c3nc4ccccc4n13)CCCC2 | 26µM* | 21µM* | 13 | -6% | -1% | 169%
COc1ccc(NC(=S)Nc2ccc3nc(C)c(C)nc3c2)cc1 | -16% | -25% | 38 | 0% | 2% | 6%
Cc1ccc(OCC(=O)Nc2cc(C(=O)O)cc(C(=O)O)c2)cc1C | 6.5µM* | ? | 25 | 0% | 3% | 17%
CC(NC(=O)c1ccc(Br)o1)C1CC2CCC1C2 (stereo not given) | -1% | 6% | 7 | -4% | -38% | 2%
Cc1nc2cc(-c3cccc(F)c3)nn2c(C)c1CCC(=O)NC(C)c1ccccc1 (stereo not given) | ? | ? | nt | ? | -7% | nt
COc1c(O)cc2c(c1O)[C@@H]1O[C@H](CO)[C@@H](O)[C@H](O)[C@H]1OC2=O | 2% | 2% | 3 | 14% | 1% | 3%
O=C1C=C(O)c2cccc(O)c2C1=O | 26µM* | ? | 15 | -1% | 3% | -2%
CCOc1ccc(C2CC(=O)Nc3nc(SCc4ccccc4C)[nH]c(=O)c32)cc1OC (stereo not given) | ? | 15µM* | nt | ? | -46% | nt
COc1cccc(-n2c(C)nc3c(cnn3-c3ccc(Cl)cc3)c2=O)c1 | 8.2µM* | 7.3µM* | -20 | -5% | 20% | 3%
NC(=O)c1oc2ccccc2c1NC(=O)c1ccc(F)cc1 | -7% | -15% | 3 | -19% | 31% | 2%
